Compound activity: PubChem BioAssay, several laboratories
NR3A LBD binder: NR3A (human) ligand-binding domain modulation; NR3A LBD differential scanning fluorimetry, Tm shift; 0% = protein alone, 100% = glycine-bound protein; AID 1259313; hit rate 2.5% among 340,000; Tm shift relative to glycine control, % at 25 µM;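 active = melting temperature shift of at least 10% of the positive control shift, at one fixed dose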
rCAG RNA binder: r(CAG) repeat RNA binding; inhibition, % at 3 µM; AID 651821; hit rate 1.3% among 370,000; TO-PRO-1 dye displacement fluorescence;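 active = inhibition above the plate cutoff, the mean of all test compounds on that plate plus 3 SD, cut at about 35% in these data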;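 note: 0% = DMSO alone and 100% = 100 µM mitoxantrone as full dye displacement; higher means more dye released from RNA so lower well fluorescence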
MPTP inh: blocks calcium-induced mitochondrial swelling; isolated mouse mitochondria, Ca2+ swelling absorbance, 30 min; inhibition, % at 10 µM; hit rate 1.4% among 360,000; AID 602449;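 active = inhibition of 50% or more, scaled per plate between neutral and stimulator controls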;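 note: 0% = DMSO wells given calcium and 100% = 1 mM EGTA wells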
Myeloid diff MLP: myeloid differentiation induction; ER-HoxA9 myeloid progenitors, lysozyme-GFP differentiation, flow cytometry; calls only at 10 µM; hit rate 1% among 360,000; AID 624256;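 active = normalized GFP-positive differentiation at or above the plate's own cutoff, the solvent-only control mean plus 3 SD; inconclusive = no clear call, values can overlap the other calls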;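 note: cells exposed to compound for four days before flow analysis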
FAS-TE inh: blocks the thioesterase domain of human fatty acid synthase | P49327 | inhibition, % at 15 µM | recombinant FAS-TE, OMFH fluorogenic substrate, fluorescence endpoint | hit rate 0.67% among 360,000;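 active = compounds whose normalised, plate-corrected inhibition of enzyme fluorescence in the single-dose primary screen is 50% or more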;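 note: 0% = DMSO with enzyme and 100% = substrate without enzyme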
Target sequence (P49327 whole entry, looked up, the tested form may be a part): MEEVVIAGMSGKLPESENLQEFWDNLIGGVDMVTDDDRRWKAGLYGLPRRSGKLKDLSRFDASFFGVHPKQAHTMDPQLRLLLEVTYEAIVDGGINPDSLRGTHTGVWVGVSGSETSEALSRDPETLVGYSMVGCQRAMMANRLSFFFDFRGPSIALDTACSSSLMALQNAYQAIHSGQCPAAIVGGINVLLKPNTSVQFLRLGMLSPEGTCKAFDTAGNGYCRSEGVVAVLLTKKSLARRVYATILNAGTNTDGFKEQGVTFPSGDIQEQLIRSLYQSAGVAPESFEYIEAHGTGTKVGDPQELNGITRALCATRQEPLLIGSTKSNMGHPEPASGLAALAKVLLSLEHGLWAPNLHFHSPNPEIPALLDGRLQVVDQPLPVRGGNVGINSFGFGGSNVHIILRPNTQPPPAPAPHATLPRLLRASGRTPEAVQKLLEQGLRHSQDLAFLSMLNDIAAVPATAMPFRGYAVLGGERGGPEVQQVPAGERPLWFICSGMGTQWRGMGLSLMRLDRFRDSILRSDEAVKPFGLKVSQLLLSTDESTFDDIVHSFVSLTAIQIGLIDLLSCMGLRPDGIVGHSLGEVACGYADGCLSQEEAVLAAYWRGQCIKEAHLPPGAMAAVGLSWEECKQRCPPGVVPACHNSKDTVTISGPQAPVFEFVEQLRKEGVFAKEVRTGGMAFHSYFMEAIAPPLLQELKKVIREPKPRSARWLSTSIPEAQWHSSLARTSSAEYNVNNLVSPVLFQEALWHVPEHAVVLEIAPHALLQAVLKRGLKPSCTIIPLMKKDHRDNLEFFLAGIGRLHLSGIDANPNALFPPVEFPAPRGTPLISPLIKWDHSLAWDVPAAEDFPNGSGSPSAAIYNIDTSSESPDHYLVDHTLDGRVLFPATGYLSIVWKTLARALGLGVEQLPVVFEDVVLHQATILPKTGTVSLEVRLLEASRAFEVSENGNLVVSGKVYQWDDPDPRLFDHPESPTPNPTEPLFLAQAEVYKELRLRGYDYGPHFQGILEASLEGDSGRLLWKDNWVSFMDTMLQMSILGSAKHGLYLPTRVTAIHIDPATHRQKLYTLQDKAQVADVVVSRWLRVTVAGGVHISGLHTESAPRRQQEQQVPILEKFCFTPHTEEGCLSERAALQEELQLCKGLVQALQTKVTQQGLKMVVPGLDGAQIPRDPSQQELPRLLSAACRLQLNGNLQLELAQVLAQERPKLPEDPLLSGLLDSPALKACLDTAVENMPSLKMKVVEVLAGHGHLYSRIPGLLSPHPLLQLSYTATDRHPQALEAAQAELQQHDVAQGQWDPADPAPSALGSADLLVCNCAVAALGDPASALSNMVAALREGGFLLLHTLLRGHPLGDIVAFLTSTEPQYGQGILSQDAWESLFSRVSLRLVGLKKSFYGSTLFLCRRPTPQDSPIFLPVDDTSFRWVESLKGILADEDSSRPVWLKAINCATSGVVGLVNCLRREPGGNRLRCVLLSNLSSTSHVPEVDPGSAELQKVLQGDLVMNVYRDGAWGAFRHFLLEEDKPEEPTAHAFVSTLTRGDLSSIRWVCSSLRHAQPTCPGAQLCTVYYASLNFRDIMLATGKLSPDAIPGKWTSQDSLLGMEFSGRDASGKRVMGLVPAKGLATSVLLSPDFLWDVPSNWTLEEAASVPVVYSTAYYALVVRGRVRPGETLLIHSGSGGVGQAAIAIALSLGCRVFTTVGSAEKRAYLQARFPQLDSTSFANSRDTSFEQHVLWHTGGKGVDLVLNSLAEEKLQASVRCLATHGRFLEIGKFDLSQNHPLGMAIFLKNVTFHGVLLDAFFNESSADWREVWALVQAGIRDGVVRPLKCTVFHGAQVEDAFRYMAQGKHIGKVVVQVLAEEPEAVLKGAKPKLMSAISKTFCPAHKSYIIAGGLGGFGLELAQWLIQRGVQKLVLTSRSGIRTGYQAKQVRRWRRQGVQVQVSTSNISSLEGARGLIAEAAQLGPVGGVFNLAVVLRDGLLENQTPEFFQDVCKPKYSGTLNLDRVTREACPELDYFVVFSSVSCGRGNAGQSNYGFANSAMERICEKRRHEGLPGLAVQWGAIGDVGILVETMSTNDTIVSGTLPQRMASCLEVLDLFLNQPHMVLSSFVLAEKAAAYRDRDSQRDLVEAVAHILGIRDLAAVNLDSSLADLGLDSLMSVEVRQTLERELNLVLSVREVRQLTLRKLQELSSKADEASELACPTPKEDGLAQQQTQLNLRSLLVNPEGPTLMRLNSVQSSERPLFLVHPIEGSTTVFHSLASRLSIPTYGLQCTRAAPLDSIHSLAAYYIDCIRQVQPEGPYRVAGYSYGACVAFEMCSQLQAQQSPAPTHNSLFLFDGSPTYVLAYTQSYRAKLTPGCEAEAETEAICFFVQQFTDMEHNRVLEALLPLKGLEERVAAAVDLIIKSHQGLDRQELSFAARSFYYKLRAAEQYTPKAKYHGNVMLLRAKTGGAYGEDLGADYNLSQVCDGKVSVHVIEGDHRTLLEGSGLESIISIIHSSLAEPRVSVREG
MPTP counter: membrane potential counter-screen of mitochondrial pore inhibitors; shares compounds with MPTP inh; isolated mitochondria, Rhodamine 123 fluorescence; inhibition, % at 10 µM; hit rate 78% among 5,000; in the data active = inhibition above about 22%;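 note: 0% = DMSO vehicle and 100% = positive control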
MPTP swell DR: MPTP inhibition, dose response swelling confirmation. shares compounds with MPTP inh. hit rate 58% among 780. isolated mitochondria swelling, absorbance. IC50, µM; in the data active = IC50 below about 20 µM
MPTP cs DR: MPTP inhibitor counter-screen activity, dose response | shares compounds with MPTP inh | AID 651564 | hit rate 49% among 780 | IC50, µM | isolated mitochondria counterscreen, fluorescence read-out; in the data active = IC50 below about 80 µM
* hit, by the source's call; i = inactive; ? = inconclusive; . = no result given; + = active, no number. Hits are enriched below; roughly 5.7% of the tested compounds scored in any of these assays.

SMILES	NR3A LBD binder	rCAG RNA binder	MPTP inh	Myeloid diff MLP	FAS-TE inh	MPTP counter	others
O=C(CSc1nc2ccccc2nc1N1CCOCC1)N1CCN(c2cccc(C(F)(F)F)c2)CC1	.	4	.	.	.	.
O=C1C=CC(=O)N1c1ccc2c(c1)Cc1cc(F)ccc1-2	2	2	0	i	18	.
O=[N+]([O-])c1ccc(Cl)cc1P(=O)(O)c1cc(Cl)ccc1[N+](=O)[O-]	0	3	-3	i	-6	.
CC(C)c1nnc(NC(=O)CCC(=O)Nc2ccc(Cl)cc2)s1	-3	2	0	i	-6	.
O=C(/C=C/[C@H]1O[C@@H](n2ccc(=O)[nH]c2=O)[C@H](O)[C@@H]1O)NCC1CCCO1 (some centres undefined)	.	0	-1	i	-9	.
Cc1c(NC(=O)Nc2ccc(Cl)c(Cl)c2)c(=O)n(-c2ccccc2)n1C	-2	0	90*	i	12	90*
CC(C)(C)n1ncc(Oc2ccccc2[N+](=O)[O-])c(Cl)c1=O	-2	-4	86*	i	-4	34*
Cc1cc(OCC(=O)Nc2ccc(Br)cc2)cc2c1C(=O)CC(C)(C)O2	0	0	62*	i	42	68*
O=C(Cc1ccc(Cl)cc1)Nc1ncc([N+](=O)[O-])s1	-7	6	96*	i	6	89*
CC(C)COc1ccc(CNC(=S)NCc2ccccc2)cc1	5	-5	53*	i	16	82*
COc1cc(NS(=O)(=O)c2ccc(-n3cccn3)cc2)cc(OC)c1	.	.	60*	i	0	71*
O=C(N/N=C/c1cccc(Oc2ccccc2)c1)c1cc[n+]([O-])cc1	-3	0	2	i	-6	.
COc1cccc(-c2cccc3c2NC(=O)C3(C)Cc2cccc(F)c2)c1 (centres undefined)	.	0	0	i	17	.
Cc1ccc(C)c(OCC(O)CN2CCC(Cc3ccccc3)CC2)c1 (centres undefined)	2	-10	78*	i	-18	19	MPTP swell DR=6.8*;MPTP cs DR=13*
COc1ccc(CN2C(=O)c3cccc4cccc2c34)cc1F	1	1	2	i	19	.
CN(Cc1ccccc1)S(=O)(=O)c1nnc(NC(=O)c2ccc(F)cc2)s1	-1	4	36	i	-1	.
O=C(Cn1c(CO)nc2ccccc21)NCc1ccc2c(c1)OCO2	-1	1	2	i	-3	.
COc1ccccc1OCCSc1nc2ccc([N+](=O)[O-])cc2s1	1	4	76*	i	16	87*
O=C(COC(=O)c1ccco1)Nc1ccccc1	0	1	4	i	-4	.
Cc1c(CCOC(=O)c2cc([N+](=O)[O-])cc([N+](=O)[O-])c2)sc[n+]1CC(=O)c1ccc(Br)cc1	-4	12	-5	i	44	.
Fc1ccc2[nH]c3c(NCc4ccccc4)ncnc3c2c1	-5	4	84*	i	3	75*
O=C(Nc1cccnc1)c1ccc(CSc2ccccc2)cc1	-11	1	0	i	-2	.
O=C(Nc1ccccc1-c1nc2ccccc2[nH]1)c1ccc(S(=O)(=O)N2CCCCC2)cc1	7	1	50*	i	8	28*
C[C@H]1CCC[C@H](O)CC(=O)c2c(O)cc(O)cc2CC(=O)O1	.	2	.	.	.	.
CN(CC1COc2ccccc2O1)C(=O)CCNS(=O)(=O)c1ccc(F)c(Cl)c1 (centres undefined)	.	0	0	i	10	.
SMILES	NR3A LBD binder	rCAG RNA binder	MPTP inh	Myeloid diff MLP	FAS-TE inh	MPTP counter	others
CCCCCCSc1nsc(NC(=O)CC(C)C)n1	1	1	78*	i	19	92*
CCC(CO)Nc1cccc2c1S(=O)(=O)N(Cc1cn(Cc3ccc(Cl)cc3)nn1)Cc1ccccc1O2 (centres undefined)	.	5	.	.	.	.
Cc1onc(-c2ccccc2Cl)c1C(=O)Nc1ccc(Br)cc1	-9	0	2	i	10	.
O=c1/c(=C/c2ccc(O)c([N+](=O)[O-])c2)sc2nc3ccccc3n12	9	3	66*	i	10	30*
Cc1ccc(S(=O)(=O)N(C)C)cc1NC(=S)NC12CC3CC(CC(C3)C1)C2	-8	6	65*	i	27	84*
Cc1cc(Nc2cccc(Cl)c2)nc(NCc2ccccc2)n1	-2	3	82*	i	26	87*
O=C(Nc1cc(Sc2ccccn2)cc([N+](=O)[O-])c1)c1cccc(Cl)c1	7	16	95*	i	28	76*
O=C(CSc1ncnc2c1sc1ccccc12)Nc1ccc(Br)cc1	1	4	54*	i	-12	37*
C[C@@H]1[C@@H](O)C[C@]2(C[C@@H](O)c3ccccc3O2)O[C@H]1c1ccccc1	.	2	.	.	.	.
CC[C@@H]1C=C(C(=O)O)[C@H](c2ccc(Br)cc2)N1S(=O)(=O)c1ccc(C)cc1	2	27	0	i	-10	.
Cc1cc(N2CCNC[C@H]2C)ccc1N1C[C@@H](C)O[C@@H](C)C1	.	3	.	.	.	.
COc1c(Br)cc([N+](=O)[O-])c(OC)c1C(=O)NC(=O)Nc1cc(Cl)cc(Cl)c1	13*	5	83*	i	-1	85*
S=C(Nc1cccc(Cl)c1)Nc1ccccc1Oc1ccccc1	10	6	91*	i	24	110*
CSCCC(NC(=O)c1ccc(Cl)cc1)C(=O)OCC(=O)Nc1ccc(C#N)cc1 (centres undefined)	-1	0	50*	i	1	44*
CC(=O)c1ccc(NC(=S)N2CC(C)CC(C)C2)cc1 (centres undefined)	-4	3	1	i	6	.
Nc1c2c(nc3sc4c(c13)CCCCC4)CCCCC2	4	1	78*	i	-3	93*
Cc1cccc(NC(=O)Cn2cc(C(=O)C3CC3)c3ccccc32)c1C	-2	4	56*	?	2	51*
COc1ccc(CNC(=S)Nc2ccc(OC)cc2)cc1	5	-2	-1	i	-11	.
Cc1ccc(NC(=O)/C(=C/c2cccc([N+](=O)[O-])c2)NC(=O)C2CCCCC2)c(C)c1	-2	-1	4	i	8	.
COc1cccc(-c2c(C(=O)N/N=C(\C)c3ccco3)nnn2-c2nonc2N)c1	-1	1	0	i	-3	.
COc1ccc([N+](=O)[O-])cc1NC(=S)NC(NC(=O)Cc1ccc(OC)c(OC)c1)C(Cl)(Cl)Cl (centres undefined)	7	23	66*	i	2	51*
O=C(Nc1cccc(Cl)c1)N1CCSc2cc(Cl)ccc21	4	0	76*	i	24	88*
